In PubChem BioAssay (EPA / NIEHS) one finds outcome and AC50 data, which are given here for 40 compounds.

The structures appear in SMILES notation. Active and inactive are the calls of the source. How the source made its calls: active means hit-call score of the fitted dose curve at least 0.9, where 1 is the maximum; inactive means score below 0.9.

The assay can be described thus: ATG_DR4_LXR_CIS: Attagene CIS-FACTORIAL HepG2 Assay for human Liver X Receptor (LXR), DR4 submotif (AID 2282929). To be noted: HepG2 Attagene DR4 cis-reporter, mRNA transcription; actives raise or lower the signal. How it is done:
ATG_CIS is a cell-based, multiplexed-readout assay that uses HepG2, a human liver cell line, with measurements taken at 24 hours after chemical dosing in a 24-well plate.ATG_DR4_LXR_CIS is one of 52 assay component(s) measured or calculated from the ATG_CIS assay. It is designed to make measurements of mRNA induction, a form of inducible reporter, as detected with fluorescence intensity signals by Reverse transcription polymerase chain reaction (RT-PCR) and Capillary electrophoresis technology.Data from the assay component ATG_DR4_LXR_CIS was analyzed into 1 assay endpoint. This assay endpoint, ATG_DR4_LXR_CIS, was analyzed with bidirectional fitting relative to DMSO as the negative control and baseline of activity. Using a type of inducible reporter, measures of mRNA for gain or loss-of-signal activity can be used to understand the reporter gene at the transcription factor-level as they relate to the gene NR1H2 and NR1H3. Furthermore, this assay endpoint can be referred to as a primary readout, because this assay has produced multiple assay endpoints where this one serves a reporter gene function. To generalize the intended target to other relatable targets, this assay endpoint is annotated to the nuclear receptor intended target family, where the subfamily is non-steroidal.
Human liver HepG2 cells are transiently transfected with multiple reporter transcription units (MRTUs) in 6-well plates using FuGene 6 reagent (Roche; 3 ml FuGene/1 mg DNA). The MRTU constructs are regulated by a cis-regulating element (promoter). […] A major difference between the CIS and TRANS system is that in CIS activities of endogenous TFs are measured, whereas the TRANS assay evaluates changes in activities of exogenous, chimeric NR-Gal4 proteins. […] At the end of 24 hour incubation, total RNA was isolated using TriZol reagent (Invitrogen). The isolated RNA is then reverse-transcribed using oligo(dT) primer and Mo-MLV reverse transcriptase (Invitrogen) with DNAse I (Ambion) treatment for 30 min. The one-tenth of the produced cDNA was amplified by PCR using Taq DNA polymerase (Invitrogen) and two reporter sequence-specific primers. The PCR products were fluorescently labeled by primer extension with 6-arboxyfluorescein (6-FAM) 5'-labeled reporter sequence-specific primer (2 min at 95 C, 20 s at 68 C and 10 min at 72 C) and these products were digested with 5U of HpaI (New England Biolabs) for 2h at 37 C. The fragments were purified using Qiaquick PCR columns (Qiagen), analyzed on an ABI 3130xL genetic analyzer (Applied Biosystems) with peak positions identified by using a set of X-rhodamine (ROX)-labeled MapMarker1000 molecular weight standards (BioVentures). The raw capillary electrophoresis data was processed using Attagraph software (Attagene).
For the compound `NC(N)=Nc1nc(CSCCC(N)=NS(N)(=O)=O)cs1`, the call was inactive.

As for `O=C(CC(C(=O)OC1CCCCC1)S(=O)(=O)O)OC1CCCCC1` (stereo not given), the outcome was inactive.

Regarding `CC[N+](CC)(CC(=O)Nc1c(C)cccc1C)Cc1ccccc1`, the outcome was inactive.

In the case of `CCCCCCOC(=O)CCCCCCCC(=O)OCCCCCC`, the result was inactive.

In the case of `CC/C=C\CCO`, the outcome was inactive.

On to `C=CCOC(=O)C(=C)C`, for which the compound was classed as inactive.

With `CC1=CCCC(C)(C)C12CCC(C)O2` (stereo not given), the call was inactive.

Consider `COC(=O)[C@]1(C)CCC[C@@]2(C)[C@H]1CC=C1C=C(C(C)C)CC[C@@H]12`, for which the result was inactive.

Regarding `Sc1nc2ccccc2s1`, the outcome was inactive.

`CC(C)n1c(/C=C/[C@@H](O)C[C@@H](O)CC(=O)O)c(-c2ccc(F)cc2)c2ccccc21`: the compound was called inactive.

Regarding `CCCCCCCCCCCCCCCCCC[N+](C)(C)C`, the AC50 (in general, the midpoint of the concentration-response curve, whichever way the signal moves) was 6.61 µM (active).

`CN(C)Cc1cc(C(C)(C)C)c(O)c(C(C)(C)C)c1`: the call was inactive.

With `COc1cccc(OC)c1C(=O)O`, the compound was classed as inactive.

Regarding `CC1(C)S[C@@H]2[C@H](NC(=O)[C@H](N)c3ccccc3)C(=O)N2[C@H]1C(=O)O`, the outcome was inactive.

As for `CCCN[C@H]1CCc2nc(N)sc2C1`, the result was inactive.

As to `Nc1ccc(S(=O)(=O)Nc2cnc3ccccc3n2)cc1`, the call was inactive.

In the case of `CC(C)CC(=O)CC(C)CC(C)C` (stereo not given), the result was inactive.

Regarding `O=S(=O)(O)c1cccc2ccccc12`, the result was inactive.

For `c1ccc(CNc2ncnc3nc[nH]c23)cc1`, the compound was called inactive.

With `CCOC(=O)c1ccccc1`, the AC50 was 128 µM (active).

For the compound `CC1=C(CC(=O)O)c2cc(F)ccc2/C1=C\c1ccc(S(C)=O)cc1` (stereo not given), the outcome was inactive.

In the case of `C/C=C(\C)C(=O)OCC/C=C\CC`, the result was inactive.

Turning to `CCC(C)(CCC(C)C)C(=O)O` (stereo not given), the result was inactive.

For the compound `COC(OC)C(C)c1ccccc1` (stereo not given), the outcome was inactive.

`O=C(c1ccccc1)c1ccccc1O`: the AC50 is 162 µM (active).

With `CC1=NN(c2cc(Cl)c(S(=O)(=O)O)cc2Cl)C(=O)C1N=Nc1ccc(S(=O)(=O)O)cc1` (stereo not given), the outcome was inactive.

With `Cc1ccnc(N)c1`, the call was inactive.

For `CN(C)CCCN1c2ccccc2CCc2ccc(Cl)cc21`, the compound was classed as inactive.

Consider `C=CCOCC(CC)(CO)COCC=C`, for which the call was inactive.

In the case of `CC/C=C\CC1=C(C)CCC1=O`, the outcome was inactive.

On to `CC(=O)c1nccs1`, for which the result was inactive.

Take `CC(C)CC(=O)CC(C)C`: the call was inactive.

As to `CCO[Si](OCC)(OCC)c1ccccc1`, the result was inactive.

As for `CCO[Si](CCCN)(OCC)OCC`, the result was inactive.

As to `CNC(=C[N+](=O)[O-])NCCSCc1csc(CN(C)C)n1`, the compound was called inactive.

As for `COc1c2occc2cc2ccc(=O)oc12`, the compound was classed as inactive.

Regarding `CCCCC(CC)COC(=O)CS` (stereo not given), the result was inactive.

For the compound `CCCCCC[C@@H](O)C/C=C\CCCCCCCC(=O)O`, the AC50 is 70.4 µM (active).

For `CC(C)(C)NC(=O)[C@@H]1CN(Cc2cccnc2)CCN1C[C@@H](O)C[C@@H](Cc1ccccc1)C(=O)N[C@H]1c2ccccc2C[C@H]1O`, the outcome was inactive.

For `C=CC(C)(CCC=C(C)C)OC(=O)c1ccccc1` (stereo not given), the AC50 is 34.2 µM (active).
